# Bioassay records deposited in PubChem by Emory University Molecular Libraries Screening Center.
# The sample as a whole holds a higher share of hits than the screen did.
# 14-3-3 PPI – modulators of human 14-3-3 gamma - Raf peptide interaction; inhibition, % at 40 µM; P61981; FP, 14-3-3gamma / TMR-pS259-Raf peptide binding; 0.19% of 160,000 active; in the data active = inhibition above about 30%;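 also: 0% = protein plus tracer without compound and 100% = blank with tracer alone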
# Target sequence (P61981 whole entry, looked up): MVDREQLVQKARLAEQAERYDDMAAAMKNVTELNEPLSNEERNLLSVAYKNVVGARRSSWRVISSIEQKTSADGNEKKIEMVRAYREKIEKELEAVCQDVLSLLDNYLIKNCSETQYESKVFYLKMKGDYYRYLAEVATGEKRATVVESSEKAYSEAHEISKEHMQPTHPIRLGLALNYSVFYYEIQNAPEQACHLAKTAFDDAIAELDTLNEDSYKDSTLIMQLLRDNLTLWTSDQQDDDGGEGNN
# * marks the source's active call; other numbers are inactive results; ! = not active in a repeat.
SMILES,14-3-3 PPI
COc1cc(OC)c(Nc2nc(-c3ccc(OC)c(OC)c3)nc3ccccc23)cc1Cl,5
O=C(O)c1ccc2c(c1)C1C=CCC1C(c1ccccn1)N2 (stereo not drawn),62*
O=C(O)CCCNc1cc(N2CCN(C3CCCCC3)CC2)c2noc3c2c1C(=O)c1ccccc1-3,-104
COc1ccc(C2=NC(C(F)(F)F)(C(F)(F)F)N=C3C=CC=CN32)cc1,-2
COc1cccc(C(=O)Nc2cc(OC)c(Cl)cc2OC)c1,-3
CC(=O)c1c(C)oc2ccc(N(C(C)=O)S(=O)(=O)c3cc(C)c(C)cc3C)cc12,-5
CC1(C)CC(=S)C=C(N2CCCCC2)C1,125*
CCN1C(=O)c2cccc3c(S(=O)(=O)N4CCCC4)ccc1c23,8
CCCCc1ccc(NC(=O)c2cnc3sccn3c2=O)cc1,-18
COc1ccc(C(=O)Oc2ccc(C(C)=O)cc2)c(OC)c1,38*
Cc1cccc(CCN=c2c([N+](=O)[O-])nn(-c3ccc4c(c3)OCCO4)n2O)c1,72*
CCOC(=O)c1ccc(-c2nnc(-c3cc(I)cc([N+](=O)[O-])c3)o2)cc1,-4
CCOc1cc(C2C(C(=O)OC(C)C)=C(C)NC3=C2C(=O)CC(c2cccs2)C3)cc([N+](=O)[O-])c1O (stereo not drawn),-14
CC1=C(C(=O)OCCOc2ccccc2)C(c2cccc([N+](=O)[O-])c2)NC(=O)N1 (stereo not drawn),34*
COc1ccc(N=Cc2cn(-c3ccccc3)nc2-c2cccs2)cc1,6
C[C@H](Cc1ccc(O)c(O)c1)[C@@H](C)Cc1ccc(O)c(O)c1,-10
C=CCOc1ccc(C2Nc3ccc(Br)cc3-c3nnc(SC)nc3O2)cc1 (stereo not drawn),-84
OC(CN1CCOCC1)CN1CCOCC1,-5
CCCCCCSc1nnc2c(n1)OC(c1ccsc1)Nc1ccccc1-2 (stereo not drawn),-36
Nc1cc2c3c(cccc3n1)C(=O)c1ccccc1-2,73*
COc1ccc(-c2oc(NC(=O)C(F)(F)F)c(C#N)c2-c2ccc(OC)cc2)cc1,-7
Cc1cccc(CCN=c2c([N+](=O)[O-])nn(-c3ccccc3)n2O)c1,-7
CCCSc1nnc2c(n1)OC(C)Nc1ccccc1-2 (stereo not drawn),-5
Cc1ccccc1NC(=O)c1ccccc1C,-1
C=CCSc1nnc2c(n1)OC(c1cccc(C)n1)Nc1ccccc1-2 (stereo not drawn),-8
SMILES,14-3-3 PPI
Cc1ccc(C)c(Nc2ccc3nonc3c2[N+](=O)[O-])c1,-10
C=CCN(C(=O)c1ccc(N2CC3CC(C2)c2cccc(=O)n2C3)c(NC(=O)c2cccnc2)c1)c1ccccc1 (stereo not drawn),-10
Cc1ccc(O)c(C=Nc2ccc(-c3nc4ccccc4o3)cc2)c1,-129
C=CCSc1nnc2c(n1)OC(C)(C)Nc1ccc(Br)cc1-2,112*
Cc1cccc(-c2cc(C(=O)Nc3cc(C)cc(C)n3)c3ccccc3n2)c1,-27
Cn1c(=O)[nH]c(=O)c2c1nc(NCCc1ccccc1)n2Cc1ccccc1Cl,-7
CC1CCCN(c2cc(NCCCC(=O)O)c3c4c(onc24)-c2ccccc2C3=O)C1 (stereo not drawn),51*
COC(=O)C1C(=O)C2=C(CC1C)NC(C)=C(C(=O)OC(C)C)C2c1cccc([N+](=O)[O-])c1 (stereo not drawn),-11
Fc1ccc(-c2cnc3ccccc3n2)cc1,-9
Cc1ccc(N2C(=O)Nc3ccc(Br)cc3C2(O)C(=O)NCc2ccc(F)cc2)cc1C (stereo not drawn),-1
CCOC(=O)c1ccc(NC2=CC(=NS(=O)(=O)c3cccs3)c3ccccc3C2=O)cc1,67*
CCOC(=O)c1ccc(CN(Cc2ccc(F)cc2)S(=O)(=O)c2c(C)cc(C)cc2C)cc1,-3
O=C1C2C(c3ccccc3)C=CC(c3ccccc3)C2C(=O)N1c1ccccc1F (stereo not drawn),0
COC(=O)c1c(Cl)nc(Cl)c([N+](=O)[O-])c1Cl,56*
CC(=O)[C@]1(O)Cc2c(O)c3c(c(O)c2[C@@H](O[C@H]2C[C@H](N)[C@H](O)[C@H](C)O2)C1)C(=O)c1ccccc1C3=O,117*
Cc1cccc(N=c2oc3ccc(Cl)cc3cc2C(=O)Nc2nccs2)c1C,1
N[C@@H](Cc1ccc(O)c(O)c1)C(=O)O,-7
COc1ccc(-c2cc(C(F)(F)F)nc(NC(C)c3ccccc3)n2)cc1OC (stereo not drawn),-2
CCc1ccccc1N(C)S(=O)(=O)c1ccc2[nH]cc(C(=O)O)c(=O)c2c1,63*
Cc1cccc(CN2C(=O)CSc3ccc(C(=O)O)cc32)c1,0
O=c1cc(CNC2CCCCC2)c2ccccc2[nH]1,-10
O=C(NC1CCCCCC1)c1c(O)c2ccccc2[nH]c1=O,-6
O=C(O)c1cc(N2C(=O)c3ccc([N+](=O)[O-])c4c([N+](=O)[O-])ccc(c34)C2=O)ccc1O,-32
COc1ccc(N(C(=O)c2ccccc2F)C2CS(=O)(=O)CC2OC(=O)c2ccccc2F)cc1 (stereo not drawn),-2
COc1ccc(C2CC(c3cccs3)=NN2C(=O)CS(=O)(=O)c2c[nH]c3ccccc23)cc1 (stereo not drawn),-21
SMILES,14-3-3 PPI
c1ccc(-c2nnc(-c3ccccc3)o2)cc1,-13
CN(C(=O)Cn1c(=O)n(-c2ccccc2)c(=O)c2c3c(sc21)CCC3)c1ccccc1,-8
O=C(O)C1Cc2c([nH]c3ccccc23)CN1 (stereo not drawn),-2
CCOc1ccc(C2Nc3ccccc3-c3nnc(SCC)nc3O2)cc1 (stereo not drawn),0
CSc1nnc2c(n1)OC(C1CC=C(C)CC1C)Nc1ccccc1-2 (stereo not drawn),83*
CC(NC(=O)CN1C(=O)COc2ccc(C(C)(C)C)cc21)c1ccccc1 (stereo not drawn),-2
COc1ccc2c(c1)c(C=Cc1nc3ccccc3c(=O)n1-c1ccccc1[N+](=O)[O-])c(C)n2C,-1
CCCCCC(=O)N1c2ccccc2NC2=C(C(=O)CC(c3ccc(OC)cc3)C2)C1c1cccc(F)c1 (stereo not drawn),3
O=C1c2ccccc2C(=O)c2c(Br)cccc21,-2
CCC1CCCCN1CCCNC(=O)CN1N=C(c2ccc(Cl)cc2)CCC1=O (stereo not drawn),2
CCCCCCSc1nnc2c(n1)OC(C)Nc1ccccc1-2 (stereo not drawn),44*
CCOC(=O)C1=NN(c2ccc(Cl)cc2)C2C(=O)N(c3ccccc3[N+](=O)[O-])C(=O)C12 (stereo not drawn),-3
CCOC(=O)c1ccc(NC(=O)CN2CCN(c3ccccc3)CC2)cc1,-5
COC(=O)c1ccc(C(=O)OC)c(NC(=O)c2ccc(OC)cc2OC)c1,-33
O=C(CN(Cc1ccccc1)S(=O)(=O)c1ccc(Br)cc1)NCc1ccncc1,-2
O=C(c1ccc(F)cc1)N1CCC(O)(c2cccnc2)CC1,-1
O=c1[nH]cc(NCCO)c(=O)[nH]1,31*
COc1ccc(NC(=O)C23CCC(C2)C(C)(C)C3=O)cc1 (stereo not drawn),1
CC1(C)CC(=O)c2sc(N3CCCCC3)nc2C1,1
O=C(COc1ccc([N+](=O)[O-])cc1)Nc1ccccn1,-13
COc1ccc(-c2cc(C(F)(F)F)n3ncc(C(=O)NCc4ccccc4)c3n2)cc1OC,-4
COc1ccc(C2CC(c3ccc(Br)cc3)=NN2S(=O)(=O)c2ccccc2)cc1 (stereo not drawn),-322
COc1ccc(C(=O)N2CCC(C(=O)Nc3ccccc3F)CC2)cc1OC,4
CCCc1cc(=O)oc2c(C)c(OCc3ccc(F)cc3)ccc12,10
